{"source": "PubChem BioAssay AID504466", "about": "(National Center for Advancing Translational Sciences (NCATS), 2011)", "note": "Among all 330,000 compounds or so, about 4,200 (1.3%) were called active. Not shown: some 6% with an inconclusive outcome. The list comes from a sample in which actives are over-represented; it also holds similar structures and randomly drawn compounds. Unmarked numbers belong to inactive results. Calls come from the whole dose curve; as a rule, active = well fitted activation curve with a large enough effect; inconclusive = small, poorly fitted or top-dose-only effect; inactive = no such curve, though single readings can be large or run the other way. Potency is the fitted concentration of half-maximal effect."}
{"test": "qHTS screen for small molecules that induce genotoxicity in human embryonic kidney (HEK293T) cells expressing luciferase-tagged ELG1; note: nearly all actives have a fitted effect of over 60% in size; for activity change, positive = activation: % of control where 0% means no effect", "details": "HEK293T ELG1-luciferase reporter, luminescence, 16 h; series mostly up to 46 µM; activity change, positive = activation: at the top concentration", "method_in_brief": "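HEK293T cells expressing luciferase-tagged ELG1 were treated with compound or DMSO for 16 hr at 37°C. Luciferase activity was then read after 30 min with ONE-Glo at room temperature; rising signal flags genetic stress.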", "units": {"activity change, positive = activation": "%"}}
{"smiles": "O=C(CSc1ncnc2sccc12)NC1CCS(=O)(=O)C1", "note": "(stereo unspecified)", "activity change, positive = activation": 1.63}
{"smiles": "CCCOC(=O)Nc1ccccc1C(N)=O", "activity change, positive = activation": -0.681}
{"smiles": "FC(F)(F)c1nc2ccccc2nc1N/N=C/c1ccc(Cl)cc1", "activity change, positive = activation": -2.13}
{"smiles": "COc1ccc(-c2nc3cc(C)ccn3c2NC2CCCCC2)cc1SC1CCCCC1", "activity change, positive = activation": -3.72}
{"smiles": "Cc1cccc(C(=O)OCC(=O)Nc2ccc(F)cc2)c1", "activity change, positive = activation": 8.07}
{"smiles": "O=C(N[C@@H]1C/C=C\\C[C@@H](CC(=O)N(CCO)Cc2ccccc2)C(=O)N[C@H](Cc2ccccc2)COC1=O)OCC1c2ccccc2-c2ccccc21", "activity change, positive = activation": -0.759}
{"smiles": "CC(C)/C=N/NC(=O)c1cc(Br)ccc1O", "activity change, positive = activation": -0.104}
{"smiles": "COc1ccc(-c2noc(-c3cccc(OC)c3OC)n2)cc1OC", "Potency": "3.26 µM (active)"}
{"smiles": "Cc1cccc(OCCC(=O)Nc2ccccc2C(N)=O)c1", "activity change, positive = activation": -2.38}
{"smiles": "O=C(CSC(=S)N1CCOCC1)c1ccccc1", "Potency": "2.06 µM (active)"}
{"smiles": "Cc1ccc(NC(=O)NC(=O)c2ccccc2)cc1F", "activity change, positive = activation": 28.6}
{"smiles": "O=C(OCC(=O)N1CCCCC1)c1ccc(OC(F)(F)F)cc1", "activity change, positive = activation": 3.48}
{"smiles": "CCN(CC)S(=O)(=O)c1ccc(C)c(NC(=O)COc2ccc(Br)cc2Cl)c1", "activity change, positive = activation": 8.73}
{"smiles": "Cc1ccc(-n2cc3ccc([N+](=O)[O-])cc3n2)cc1", "Potency": "2.91 µM (active)"}
{"smiles": "C=CC[C@@H](CC(=O)N[C@H](CO)Cc1ccccc1)C(=O)N[C@@H](COC(=O)[C@@H](CC=C)Cc1ccc(F)cc1)Cc1c[nH]c2ccccc12", "activity change, positive = activation": 0.481}
{"smiles": "O=C(CC1SC(N2CCOCC2)=NC1=O)Nc1ccccc1F", "note": "(stereo unspecified)", "activity change, positive = activation": 3.27}
{"smiles": "C=CCn1c(SCc2c(C)noc2C)nc2sc3c(c2c1=O)CCC(C)C3", "note": "(stereo unspecified)", "activity change, positive = activation": 0.713}
{"smiles": "O=C(CNC(=O)c1ccccc1F)c1ccc(Br)cc1", "Potency": "5.17 µM (active)"}
{"smiles": "CCn1c(SCc2ccccc2)nc2cc(OC)c(OC)cc2c1=O", "activity change, positive = activation": 3.09}
{"smiles": "O=C(OCC(=O)N1CCCCCC1)c1ccc(Br)c(S(=O)(=O)N2CCOCC2)c1", "activity change, positive = activation": -3.75}
{"smiles": "CCC(C)N(C)C1CCN(C(=S)Nc2ccc(OC)cc2)CC1", "note": "(stereo unspecified)", "activity change, positive = activation": -2.36}
{"smiles": "COc1ccc2oc(=O)c(C(=O)N3CCCc4ccccc43)cc2c1", "activity change, positive = activation": -9.84}
{"smiles": "CCCCCCCCC(=O)NCCOc1ccccc1", "activity change, positive = activation": 0.026}
{"smiles": "CN(C(=O)COC(=O)c1cc(=O)[nH]c2ccccc12)C1CCCCC1", "activity change, positive = activation": 18.4}
{"smiles": "CC(=O)Nc1cccc(-c2cnc3ccccc3n2)c1", "Potency": "10.3 µM (active)"}
{"smiles": "O=C(Cn1cnc2c(OCc3ccccc3)ncnc21)NCCCn1ccnc1", "activity change, positive = activation": 0.984}
